Bioassay records deposited in PubChem BioAssay by several laboratories.
A selection: hits, their analogues and other compounds. The true share with any hit is near 1.2%.
COUP-TFII inh = NR2F2 (human) inhibition, primary screen; HEK293T NGFI-A luciferase reporter, luminescence; inhibition, % at 8.6 µM; 370,000 tested, 0.7% active;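 active = inhibition above a per-plate cutoff, mean inhibition of test wells between control levels plus 3 SD, cut at about 38% in these data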;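 also: cells cotransfected with COUP-TFII expression vector driving the NGFI-A reporter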
Efflux pump inh = antifungal efflux pump inhibition, Nile Red retention. S. cerevisiae Candida pump triplex. inhibition, % at 10 µM. 330,000 tested, 0.44% active. AID 485275;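 active = plate passing quality check with inhibition over a set limit, or well fluorescence over plate mean plus 4 SD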;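 also: Nile Red retained in pooled yeast measured as flow cytometry median fluorescence; higher means more Nile Red kept so more efflux inhibition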
NCOA1 inh = inhibitors of human steroid receptor coactivator 1 (SRC1). Q15788. HEK293 GAL4-SRC1 luciferase reporter, luminescence. inhibition, % at 3.6 µM. 360,000 tested, 0.12% active. AID 588354;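 active = inhibition above the campaign mean plus 3 SD, with each screening campaign given its own cutoff, cut at about 60% in these data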
Target sequence (Q15788 whole entry, looked up, the tested form may be a part): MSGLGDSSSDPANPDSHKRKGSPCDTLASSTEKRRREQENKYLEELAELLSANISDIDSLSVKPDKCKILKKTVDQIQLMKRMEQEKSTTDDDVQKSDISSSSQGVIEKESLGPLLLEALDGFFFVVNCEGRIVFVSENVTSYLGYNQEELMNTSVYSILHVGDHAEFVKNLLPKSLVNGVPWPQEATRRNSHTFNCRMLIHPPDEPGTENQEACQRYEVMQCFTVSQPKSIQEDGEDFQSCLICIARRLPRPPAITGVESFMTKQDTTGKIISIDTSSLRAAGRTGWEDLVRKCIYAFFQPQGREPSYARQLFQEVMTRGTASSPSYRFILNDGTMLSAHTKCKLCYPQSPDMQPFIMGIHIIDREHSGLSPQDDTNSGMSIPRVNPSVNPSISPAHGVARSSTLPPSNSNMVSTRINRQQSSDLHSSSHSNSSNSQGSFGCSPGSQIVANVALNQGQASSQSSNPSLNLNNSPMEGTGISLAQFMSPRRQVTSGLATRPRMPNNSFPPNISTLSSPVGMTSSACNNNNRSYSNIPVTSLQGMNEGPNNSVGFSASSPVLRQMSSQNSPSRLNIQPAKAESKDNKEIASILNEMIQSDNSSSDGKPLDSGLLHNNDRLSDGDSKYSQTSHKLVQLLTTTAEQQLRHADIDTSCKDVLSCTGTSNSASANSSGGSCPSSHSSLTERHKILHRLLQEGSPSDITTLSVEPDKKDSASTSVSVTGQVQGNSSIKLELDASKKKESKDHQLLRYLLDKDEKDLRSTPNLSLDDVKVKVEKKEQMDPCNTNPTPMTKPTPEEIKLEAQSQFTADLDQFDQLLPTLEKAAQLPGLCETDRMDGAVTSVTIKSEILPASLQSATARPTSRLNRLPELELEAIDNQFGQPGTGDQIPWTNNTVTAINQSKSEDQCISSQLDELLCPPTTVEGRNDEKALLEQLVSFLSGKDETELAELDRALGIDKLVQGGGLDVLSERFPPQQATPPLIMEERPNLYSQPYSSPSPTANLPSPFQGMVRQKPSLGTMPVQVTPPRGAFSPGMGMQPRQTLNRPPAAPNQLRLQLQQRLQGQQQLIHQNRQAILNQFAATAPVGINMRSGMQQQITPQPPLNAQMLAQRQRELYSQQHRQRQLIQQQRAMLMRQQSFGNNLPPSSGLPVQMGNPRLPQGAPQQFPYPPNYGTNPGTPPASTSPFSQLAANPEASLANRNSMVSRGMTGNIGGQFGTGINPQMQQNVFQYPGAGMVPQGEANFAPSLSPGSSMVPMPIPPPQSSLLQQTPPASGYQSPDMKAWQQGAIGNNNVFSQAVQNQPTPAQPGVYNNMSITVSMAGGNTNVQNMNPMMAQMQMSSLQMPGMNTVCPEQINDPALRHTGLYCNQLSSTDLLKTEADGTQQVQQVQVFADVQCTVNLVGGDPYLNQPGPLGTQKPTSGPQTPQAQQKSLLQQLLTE
LRH-1 inv ag = inverse agonists of human LRH-1 (NR5A2). 360,000 tested, 0.13% active. AID 602396. HEK293T StAR-luciferase reporter, LRH-1 transfected, 24 h. inhibition, % at 3.6 µM;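 active = inhibition above the mean inhibition of all tested compounds plus 3 SD, cut at about 73% in these data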
NCOA2 inhibitor = human SRC2 (NCOA2) inhibition; inhibition, % at 9 µM; 370,000 tested, 0.17% active; HEK293 GAL4-SRC2 luciferase reporter, luminescence; Q15596;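 active = inhibition above the mean inhibition of all tested compounds plus 3 SD, set per campaign, cut at about 52% in these data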
SRC3 inh = human NCOA3 inhibition | Q9Y6Q9 | HEK293 GAL4-SRC3 luciferase reporter, luminescence | inhibition, % at 3.6 µM | 360,000 tested, 0.17% active | AID 588352;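 active = inhibition above a per-campaign cutoff, the mean of all compounds plus 3 SD, cut at about 60% in these data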;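 also: higher means less SRC3-driven luciferase light from the GAL4 reporter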
Cmpd fluor yeast = flagged as fluorescent in efflux inhibitor counter-screen; 1,700 tested, 4% active; shares compounds with Efflux pump inh; S. cerevisiae AD/pABC3, compound fluorescence, flow cytometry; fluorescence ratio to DMSO, % at 10 µM;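 active = fluorescence ratio to DMSO above its plate's cutoff, the plate mean ratio plus 5 SD, cut at about 210% in these data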;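 also: unstained yeast with no Nile Red so the signal is compound autofluorescence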
Mdr1 pump inh = inhibitors of Candida albicans Mdr1 efflux pump; shares compounds with Efflux pump inh; S. cerevisiae AD/CaMDR1, Nile Red efflux, flow cytometry; inhibition, % at 10 µM; 1,700 tested, 1% active; in the data active = inhibition above about 26%;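 also: higher means more Nile Red retained so more efflux inhibition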
Cdr2 pump inh = Candida Cdr2 efflux pump inhibition. Nile Red retention ratio vs DMSO, % at 10 µM. shares compounds with Efflux pump inh. AID 588520. S. cerevisiae AD/CaCDR2, Nile Red retention, flow cytometry. 1,700 tested, 4% active; in the data active = Nile Red retention ratio vs DMSO above about 190%;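 also: higher ratio means more blocking of Cdr2 efflux of the dye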
CaCdr1 efflux inh = inhibitors of Candida albicans Cdr1 efflux pump. S. cerevisiae AD/CaCDR1, Nile Red efflux, flow cytometry. inhibition, % at 10 µM. 1,700 tested, 1% active. shares compounds with Efflux pump inh;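 active = inhibition above the screen-wide mean plus twice its standard deviation, cut at about 32% in these data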
Each line names hits and unclear results; the compound was inactive in the other large screens (follow-up assays come after a bar, where shown).

COc1ccc(S(=O)(=O)N2CCOC2CNC(=O)C(=O)NCc2ccccc2Cl)cc1 (centres undefined)	none | Cmpd fluor yeast inactive | Mdr1 pump inh inactive | Cdr2 pump inh inactive | CaCdr1 efflux inh inactive
COc1ccc(N)cc1C#N	Efflux pump inh 0.7 | Cmpd fluor yeast inactive | Mdr1 pump inh inactive | Cdr2 pump inh inactive | CaCdr1 efflux inh inactive
C[C@@]12C(=O)Nc3ccccc3C(=O)N1[C@H]1c3cc(Cl)ccc3OC[C@@H]1[C@@H]2c1ccccc1	none | Cmpd fluor yeast inactive | Mdr1 pump inh inactive | Cdr2 pump inh inactive | CaCdr1 efflux inh inactive
CC(=O)c1cccc(NC(=O)Nc2cnn(Cc3ccc(Cl)cc3Cl)c2)c1	none
O=C(Nc1ccc(Oc2cccnc2)cc1)C1CCN(Cc2ccccc2)CC1	none
CCCN(c1ccc(OCC)cc1)c1ncnc2nc[nH]c12	none
CCCc1nnc(-c2cc(OC)c(OC)c(OC)c2)o1	Efflux pump inh 1.9 | Cmpd fluor yeast inactive | Mdr1 pump inh inactive | Cdr2 pump inh inactive | CaCdr1 efflux inh inactive
C[C@@]12C(=O)Nc3ccc(Cl)cc3C(=O)N1[C@H]1c3cc(Cl)ccc3OC[C@@H]1[C@@H]2c1ccccc1	none | Cmpd fluor yeast inactive | Mdr1 pump inh inactive | Cdr2 pump inh inactive | CaCdr1 efflux inh inactive
COC(=O)c1cccc(CN2C(=O)C(C)Sc3ccc(C(C)=O)cc32)c1 (centres undefined)	none (no result: Efflux pump inh)
CCOC(=O)c1c(-c2ccc(C)o2)csc1NC(=S)NC(=O)c1ccccc1Br	none
COC(=O)C1=C(C)OC(N)=C(C#N)C1c1c(C)nn(C)c1C (centres undefined)	Efflux pump inh 6.5 | Cmpd fluor yeast inactive | Mdr1 pump inh inactive | Cdr2 pump inh inactive | CaCdr1 efflux inh inactive
COc1ccc(CC(=O)N2CCNC2=O)cc1	none
O=c1[nH]c(N2CCOCC2)cc2ccccc12	none
CCC1C(=O)C(C)(C)C(=O)OC1c1ccc([N+](=O)[O-])cc1 (centres undefined)	none
O=C(COc1ccc(Br)cc1)Nc1ccc(C(=O)Nc2ccccc2C(=O)O)cc1	Efflux pump inh 1.2 | Cmpd fluor yeast inactive | Mdr1 pump inh inactive | Cdr2 pump inh inactive | CaCdr1 efflux inh inactive
COc1ccc(NC(=O)C2Cc3c(-c4ccccc4Oc4ccccc4)ccnc3O2)cn1 (centres undefined)	none (no result: Efflux pump inh)
Cc1c(C(=O)Nc2ccc3nc(N4CCOCC4)sc3c2)oc2ccccc12	Efflux pump inh 0.8 | Cmpd fluor yeast inactive | Mdr1 pump inh inactive | Cdr2 pump inh inactive | CaCdr1 efflux inh inactive
Cn1c(C(=O)N[C@@H](C(=O)O)c2ccccc2)cc2cc(Cl)ccc21	none
CC(C)(C)c1nnc(N/N=C/c2ccccc2)n(N)c1=O	none
COc1ccc2c(c1)OC[C@H]1[C@H]2N2C(=O)c3cc(C)ccc3NC(=O)[C@@]2(C)[C@H]1c1ccccc1	Efflux pump inh 5.1 (no result: COUP-TFII inh, NCOA2 inhibitor) | Cmpd fluor yeast inactive | Mdr1 pump inh inactive | Cdr2 pump inh inactive | CaCdr1 efflux inh inactive
Cc1nn(C)c2ncc(C(=O)c3ccccc3O)cc12	none
COc1ccc(N/C=C/C(=O)c2ccc(Cl)cc2)cc1	Efflux pump inh 15 | Cmpd fluor yeast inactive | Mdr1 pump inh inactive | Cdr2 pump inh inactive | CaCdr1 efflux inh inactive
COc1ccc(C(=O)C2CCCN(C(=O)c3ccc(CSC)o3)C2)cc1F (centres undefined)	none
Cc1cc(CNC(=O)Cc2ccccc2)c2ccccc2n1	none
O=C(CCn1c(=O)c2ccccc2n(Cc2cccc([N+](=O)[O-])c2)c1=O)N1CCc2ccccc2C1	Efflux pump inh 13 | Cmpd fluor yeast inactive | Mdr1 pump inh inactive | Cdr2 pump inh inactive | CaCdr1 efflux inh inactive
CN(c1cccc(NC(=O)COc2ccccc2)c1)S(C)(=O)=O	none
O=C(CCc1ccccc1)NC(=S)Nc1ccc(S(=O)(=O)N2CCOCC2)cc1	Efflux pump inh 8.0 | Cmpd fluor yeast inactive | Mdr1 pump inh inactive | Cdr2 pump inh inactive | CaCdr1 efflux inh inactive
O=C(NNc1cc(N2CCCC2)nc(N2CCCC2)n1)c1ccc([N+](=O)[O-])cc1	Efflux pump inh 0.7 | Cmpd fluor yeast inactive | Mdr1 pump inh inactive | Cdr2 pump inh inactive | CaCdr1 efflux inh inactive
Cc1cccc(NC(=O)c2cc(Cl)ccc2[N+](=O)[O-])c1	none
COc1cccc(-c2c(C(=O)N/N=C(\C)c3ccc(Cl)s3)nnn2-c2nonc2N)c1	Efflux pump inh 4.6 | Cmpd fluor yeast inactive | Mdr1 pump inh inactive | Cdr2 pump inh inactive | CaCdr1 efflux inh inactive
COc1cc(/C=C2\SC(=S)N(NS(=O)(=O)c3ccccc3)C2=O)ccc1O	none
O=C(NCc1ccccc1C(F)(F)F)C1CC(c2ccccc2C(F)(F)F)=NO1 (centres undefined)	none
CCC1(c2ccc(F)cc2)NC(=O)N(CC(=O)NCc2ccc(F)cc2)C1=O (centres undefined)	none
COc1ccc(CCN2C(=O)CCC3=C2CCC3=O)cc1OC	none (no result: COUP-TFII inh, Efflux pump inh, NCOA2 inhibitor)
O=C(C1CCCCC1)N1CCCC(c2nc(-c3ccc(F)cc3)no2)C1 (centres undefined)	Efflux pump inh 8.2 | Cmpd fluor yeast inactive | Mdr1 pump inh inactive | Cdr2 pump inh inactive | CaCdr1 efflux inh inactive
CN1C(=O)N(C)N(Cc2ccccc2)C(=O)N1Cc1ccccc1	none (no result: Efflux pump inh, NCOA1 inh, LRH-1 inv ag, SRC3 inh)
CSc1nnnn1-c1ccc(C)c(Cl)c1	Efflux pump inh 14 | Cmpd fluor yeast inactive | Mdr1 pump inh inactive | Cdr2 pump inh inactive | CaCdr1 efflux inh inactive
Oc1ccc2ccccc2c1CN1CCCC1	none
CN(C(=O)c1ccc(NC(=O)Cc2cccc(NC(=O)C3CCCN(C(=O)CCc4ccccc4)C3)c2)cc1)C1CCCC1 (centres undefined)	none
O=c1/c(=C/c2ccco2)sc2nc(-c3ccccc3Br)nn12	none | Cmpd fluor yeast inactive | Mdr1 pump inh inactive | Cdr2 pump inh inactive | CaCdr1 efflux inh inactive
COc1ccc(S(=O)(=O)N2CCOC2CNC(=O)C(=O)NCc2ccc3c(c2)OCO3)cc1 (centres undefined)	none | Cmpd fluor yeast inactive | Mdr1 pump inh inactive | Cdr2 pump inh inactive | CaCdr1 efflux inh inactive
COc1cc(OC)cc(-c2sc3ccc(OC)cc3c2-c2ccc(OCCN3CCOCC3)cc2)c1	Efflux pump inh 160 (no result: COUP-TFII inh, NCOA2 inhibitor) | Cmpd fluor yeast inactive | Mdr1 pump inh 95 | Cdr2 pump inh inactive | CaCdr1 efflux inh 128
CC(Oc1ccc(Cl)cc1)C(=O)N1CCCc2ccccc21 (centres undefined)	none
Cc1ccc(C)c(OCc2cc(C(=O)N(C)Cc3ccccn3)no2)c1	none
